Consider 5 molecules from the supplement of paper PMC8699584.

± gives the standard deviation of the averaged measurements.

The test system of the assay is Mv4-11. Briefly: cell viability relative to DMSO control (bortezomib = 0%); higher = less growth inhibition. The settings on record: 10 nM; 72 h. The method in brief: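 Viability was determined with CellTiter-Glo luminescence. Acute myeloid leukemia cells (1000 per well, 50 µL) were exposed for 72 h to 679 approved and investigational compounds at a single 10 nM dose in 384-well plates. Percentages came from per-plate linear regression, setting DMSO-treated wells to 100% and positive-control-treated wells to 0%.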
Turning to `C[C@@H]1O[C@@H](Oc2cc(O)c3c(=O)c(O[C@@H]4O[C@@H](C)[C@H](O)[C@@H](O)[C@H]4O)c(-c4ccc(O)cc4)oc3c2)[C@H](O)[C@H](O)[C@H]1O` [Kaempferitrin], the cell viability came out at 105 ± 3.1%.

As to `CNS(=O)(=O)C[C@H]1CC[C@H](N(C)c2[nH]cnc3nccc2-3)CC1` [Oclacitinib], the cell viability was found to be 107 ± 18%.

`Cc1nc(Nc2ncc(C(=O)Nc3c(C)cccc3Cl)s2)cc(N2CCN(CCO)CC2)n1` [Dasatinib]: the cell viability was found to be 114 ± 2.2%.

Turning to `O=C1NC(=O)C(=Cc2ccc(-c3ccc(F)cc3)o2)S1` (stereo in doubt), the cell viability was 108 ± 13%.

For the molecule `O=C(Nc1ccc2[nH]nc(-c3ccncc3)c2c1)[C@@H]1CCN(CC(=O)N2CCN(c3ccc(-c4ncccn4)cc3)CC2)C1`, the cell viability was determined as 95.8 ± 19%.

What is called cell viability is a read-out of living cells in per cent, often relative to untreated cells.
